Several values for one entry are separate records, joined by “and”; a condition that tells them apart may be missing. Equal entries are not always repeated. Inconclusive results are not listed. Some compounds were tested as several samples or in several runs, with calls that do not always agree. Activity calls are given as the source filed them. Unless noted, the call rests on the fitted dose curve; in most records, active means well fitted curve in the direction sought with a large enough effect; inconclusive means small, poorly fitted or top-dose-only effect, or another doubt; inactive means no such curve, though single readings can be large; an effect the other way counts as inactive or inconclusive.

Test [1] in a line: qHTS to identify inhibitors of the type 1 interferon - major histocompatibility complex class I in skeletal muscle: primary screen against the NCATS Mechanism Interrogation Plate v5.0 (MIPE) Libary (AID 1347411). Further: nearly all actives have a fitted effect of over 65% in size. Put shortly:
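HLA-B HiBit myoblasts, dexamethasone-free medium + 4 ng/ml IFN-b, 24 h compound, 11-pt 1:3 from 46 uM final. Readout: Nano-Glo HiBiT lytic luminescence after 10 min lysis, RT.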

For test [2], the target named is Calcium and integrin-binding protein 1 (Homo sapiens) (UniProt Q99828). Put plainly: Validation qHTS for Identification of Calcium Integrin Binding protein 1 (CIB1) Competitor (AID 1508618). In a few lines:
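Displacement of FITC-alphaIIb peptide (100 nM) from CIB1-GST (1 uM) is monitored by polarization in quantitative HTS format; buffer carries 5 mM CaCl2 and 125 mM NaCl at pH 7.4, incubations are at room temperature.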

A short description of test [3]: Primary qHTS for small molecule stabilizers of the endoplasmic reticulum resident proteome: Secreted ER Calcium Modulated Protein (SERCaMP) assay (AID 1508630). Put shortly: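 The SH-SY5Y reporter protocol was run at 3 concentrations up to 38.3 uM (primary) or 11 concentrations (follow-up): 16 h compound, 100 nM thapsigargin for 4 h, then extracellular luciferase luminescence.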

For test [4], the target named is Cytochrome P450 2D6 (Homo sapiens) (UniProt P10635). The test can be described thus: Cytochrome P450 family 2 subfamily D member 6 (CYP2D6) small molecule antagonists: luciferase biochemical (cell-free) qHTS assay (AID 1645840; active means well fitted curve in the direction sought with a large enough effect in the repeat runs; an effect the other way counts as inactive or inconclusive; further: nearly all actives have a fitted effect of over 55% in size; further: potency means the concentration at half of the fitted maximal effect). Put shortly:
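P450-Glo CYP2D6 system: proluciferin substrate converted by enzyme to luciferin, read by luminescence proportional to activity. Enzyme-substrate mix with compound 10 min at room temperature, then NADPH regeneration 1 h before detection reagent.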

Test [5] deals with Cytochrome P450 2C9 (Homo sapiens) (UniProt P11712). Put plainly: Cytochrome P450 family 2 subfamily C member 9 (CYP2C9) small molecule antagonists: luciferase biochemical (cell-free) qHTS assay (AID 1645842; active means well fitted curve in the direction sought with a large enough effect in the repeat runs; an effect the other way counts as inactive or inconclusive; further: nearly all actives have a fitted effect of over 55% in size; further: potency means the concentration at half of the fitted maximal effect). Put shortly: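 P450-Glo CYP2C9 system: proluciferin substrate with enzyme in mix containing 0.4% BSA, 10 min at room temperature, then NADPH regeneration solution added and incubated 1 h at 37C. Detection reagent stopped reaction; luminescence read after 20 min as RLU.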
Cytochrome P450 2C9 (Homo sapiens), sequence (P11712 whole entry, looked up): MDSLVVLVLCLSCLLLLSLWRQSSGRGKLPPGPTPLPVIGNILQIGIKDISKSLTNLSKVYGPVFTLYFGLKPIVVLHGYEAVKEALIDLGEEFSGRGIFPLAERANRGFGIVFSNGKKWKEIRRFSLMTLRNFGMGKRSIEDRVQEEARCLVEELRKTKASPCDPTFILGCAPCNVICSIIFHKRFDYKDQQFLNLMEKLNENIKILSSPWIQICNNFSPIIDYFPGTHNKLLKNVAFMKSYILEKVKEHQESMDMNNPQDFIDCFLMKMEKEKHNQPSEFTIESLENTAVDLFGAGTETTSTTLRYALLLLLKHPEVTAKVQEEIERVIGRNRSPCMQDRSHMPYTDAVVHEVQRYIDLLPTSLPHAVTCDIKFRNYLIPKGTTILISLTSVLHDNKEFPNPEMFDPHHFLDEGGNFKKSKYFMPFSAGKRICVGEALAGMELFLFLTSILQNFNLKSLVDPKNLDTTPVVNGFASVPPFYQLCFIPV

For test [6], the target named is Papain (Carica papaya) (UniProt P00784). Put plainly: Primary qHTS assay for inhibitors of the protease papain (AID 1645873).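 Further: papain turnover of Z-FR-AMC read as the AMC fluorescence gain over 10 min; series mostly up to about 50 µM.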
Papain (Carica papaya), sequence (P00784 whole entry, looked up): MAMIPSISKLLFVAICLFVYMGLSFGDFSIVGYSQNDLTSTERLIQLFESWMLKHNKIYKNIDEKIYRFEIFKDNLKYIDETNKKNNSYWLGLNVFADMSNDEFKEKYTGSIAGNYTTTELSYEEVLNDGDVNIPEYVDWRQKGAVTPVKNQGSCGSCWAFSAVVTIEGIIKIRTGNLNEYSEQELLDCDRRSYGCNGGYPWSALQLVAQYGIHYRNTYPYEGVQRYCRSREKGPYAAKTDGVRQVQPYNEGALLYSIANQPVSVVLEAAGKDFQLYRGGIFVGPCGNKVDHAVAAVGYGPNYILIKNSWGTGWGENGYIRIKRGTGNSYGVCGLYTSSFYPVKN
A short description of test [7]: Validation qHTS assay for inhibitors of Activation Induced Cytidine Deaminase (AID): UDG Counterscreen signal (AID 1347427). Put shortly: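 Fluorescence at 560 nm excitation, 665 nm emission reports UDG signal after 250 mM NaOH (2x) addition and 30 min. Enzymes (AID 1 uM, UDG 2 U/mL, at 4/3x) preincubated 10 min with compound, then 4 h with 4x 250 nM DJC20/DJC23 substrate at room temperature.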

Test [8] deals with Single-stranded DNA cytosine deaminase (Homo sapiens) (UniProt Q9GZX7). Put plainly: Validation qHTS assay for inhibitors of Activation Induced Cytidine Deaminase (AID): AID signal (AID 1347429). Further: potency means the concentration at half of the fitted maximal effect. Put shortly: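 AID+UDG coupled FRET deamination; cpds up to 114 uM final; DJC20/DJC23 substrate, 4 hr RT; NaOH stop, 30 min RT; read Ex 540/Em 590.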
Single-stranded DNA cytosine deaminase (Homo sapiens), sequence (Q9GZX7 whole entry, looked up): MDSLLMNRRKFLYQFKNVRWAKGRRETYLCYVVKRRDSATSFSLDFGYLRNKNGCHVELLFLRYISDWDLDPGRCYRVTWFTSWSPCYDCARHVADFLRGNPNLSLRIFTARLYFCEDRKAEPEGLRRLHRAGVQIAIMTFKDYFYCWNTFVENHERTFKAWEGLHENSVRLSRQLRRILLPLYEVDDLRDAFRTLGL
A short description of test [9]: Primary qHTS for inhibitors of La Crosse Virus (LACV) - induced cell death in SH-SY5Y cells (AID 1508616).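 Further: top concentration of the series differs between compounds; higher means more rescue of cells from virus-induced death.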 In a few lines: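 Cytopathicity rescue screen: compounds pinned onto SH-SY5Y cells, which are then infected with LACV (MOI 0.01) and held 6 days at 37C. Percent activity is scaled between infected DMSO control and uninfected DMSO control.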
Test [10] addresses Calcium and integrin-binding protein 1 (Homo sapiens) (UniProt Q99828). Put plainly: Primary qHTS for Identification of Calcium Integrin Binding Protein 1 (CIB1) Competitor (AID 1508620).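 Further: GST tagged CIB1 binding a fluorescein labelled alphaIIb integrin peptide tracer; top concentration of the series differs between compounds.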 In a few lines:
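CIB1-GST (1 uM final) and compound incubated 15 min at room temperature before adding FITC-alphaIIb peptide tracer (100 nM final). Competition for binding read by fluorescence polarization (ex 480, em 540) after another 15 min at room temperature.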

A short description of test [11]: Counterscreen qHTS for small molecule stabilizers of the endoplasmic reticulum resident proteome: GLuc-NoTag assay (AID 1508627).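 Further: SH-SY5Y cells given compound then 100 nM thapsigargin to empty ER calcium; series mostly up to about 76 µM.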 Put shortly:
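Counterscreen line: SH-SY5Y-GLuc-NoTag cells, treated with compound 19 hr before a 4 hr, 100 nM thapsigargin calcium depletion. Secreted Gaussia luciferase in the medium was measured by luminescence after coelenterazine was added (0.07x final), with cells unlysed.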

Test [12] in a line: Primary qHTS for inhibitors of nuclear receptor binding SET domain protein 2 (NSD2) in an isogenic RCH-ACV NSD2 p.E1099K mutant (9B) (AID 1645876). Further: nearly all actives have a fitted effect of over 70% in size. Further: potency means the concentration at half of the fitted maximal effect.
Test [13] deals with Protein phosphatase 1D (Homo sapiens) (UniProt O15297). The test can be described thus: RapidFire Mass Spectrometry qHTS Assay for Modulators of WT P53-Induced Phosphatase 1 (WIP1) (AID 1347424).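 Further: amount of dephosphorylated VEPPL-S-QETFS peptide product formed by WIP1; series mostly up to about 63 µM.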 In a few lines: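 RapidFire mass spectrometry measured dephosphorylated peptide after 5 min room-temperature reaction of 2 uM VEPPL-pS-QETFS with 10 nM WIP1 (50 mM Tris-HCl pH 7.5, 30 mM MgCl2, 0.1 mM EGTA, BSA), following 1 hr compound preincubation; 1 uM isotope-labelled product standard.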
Protein phosphatase 1D (Homo sapiens), sequence (O15297 whole entry, looked up): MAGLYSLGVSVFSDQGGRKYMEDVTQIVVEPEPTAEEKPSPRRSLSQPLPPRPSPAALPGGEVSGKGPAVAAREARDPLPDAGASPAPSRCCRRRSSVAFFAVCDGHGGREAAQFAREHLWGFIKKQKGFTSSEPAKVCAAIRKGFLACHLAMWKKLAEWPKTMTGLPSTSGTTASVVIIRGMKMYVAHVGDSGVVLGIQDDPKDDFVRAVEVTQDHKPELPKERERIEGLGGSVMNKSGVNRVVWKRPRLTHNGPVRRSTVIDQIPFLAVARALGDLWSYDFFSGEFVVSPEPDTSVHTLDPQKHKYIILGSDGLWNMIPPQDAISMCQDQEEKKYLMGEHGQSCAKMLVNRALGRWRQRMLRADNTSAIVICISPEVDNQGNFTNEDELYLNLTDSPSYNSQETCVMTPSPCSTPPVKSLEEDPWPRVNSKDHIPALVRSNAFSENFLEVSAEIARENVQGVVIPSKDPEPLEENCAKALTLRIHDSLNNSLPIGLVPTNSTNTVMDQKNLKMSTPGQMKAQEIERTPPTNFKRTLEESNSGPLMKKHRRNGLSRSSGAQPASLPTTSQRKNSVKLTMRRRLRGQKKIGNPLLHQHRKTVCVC

A short description of test [14]: A High-Content qHTS Against Drug Library for the Identification of Small Molecules that Inhibit DYT1 Early Onset Primary Dystonia-Associated Cell Pathology (AID 1645839; calls by dose curve; further: series mostly up to about 46 µM). Put shortly: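 High-content imaging quantified EGFP-TorsinA mislocalization in HEK293-derived cells inducibly expressing DYT1 mutant torsinA, after 48 h exposure to compound given together with tetracycline induction. Cell count served as a toxicity channel alongside %pathology.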

The target of test [15] is Calcium and integrin-binding protein 1 (Homo sapiens) (UniProt Q99828). The test can be described thus: Confirmatory qHTS for Identification of Calcium Integrin Binding Protein 1 (CIB1) Competitor (AID 1508617). Further: nearly all actives have a fitted effect of over 65% in size. In a few lines:
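Confirmatory qHTS measures displacement of a FITC-alphaIIb peptide (100 nM) from CIB1-GST (1 uM) by fluorescence polarization. Calcium-containing HEPES buffer, pH 7.4; two 15 min room-temperature incubations.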

Test [16] deals with N-terminal Xaa-Pro-Lys N-methyltransferase 1 (Homo sapiens) (UniProt Q9BV86). The test can be described thus: Confirmatory qHTS for Inhibitors of N-terminal methyltransferase 1 (NTMT1): MTaseGlo Assay (AID 1645874).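 Further: luminescence from SAH made as NTMT1 methylates SPKRIA peptide using SAM; series mostly up to about 100 µM; nearly all actives have a fitted effect of over 65% in size.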 In a few lines:
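Enzyme mix (125 nM NTMT1, 100 uM SAM) + compound, 15 min RT; + 1 uM SPKRIA, 30 min RT, dark; MTase-Glo reagent 30 min, detection solution 30 min; luminescence. % inhibition vs no-enzyme/DMSO controls, 4-parameter Hill fit.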

The target of test [17] is Protein phosphatase 1D (Homo sapiens) (UniProt O15297). The test can be described thus: Rhodamine-PBP qHTS Assay for Modulators of WT P53-Induced Phosphatase 1 (WIP1) (AID 1347425). Put shortly: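 5 nM WIP1 + 10 uM Rh-PBP, 50 mM Tris pH 7.5, 30 mM MgCl2, 1 mM TCEP, 0.1 mM EGTA, BSA; cpds pinned, 1 hr RT; + 10 uM phosphopeptide; fluorescence 1-min reads x 11 min; delta = f1 - f0.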

Cytochrome P450 2D6 (Homo sapiens), sequence (P10635 whole entry, looked up): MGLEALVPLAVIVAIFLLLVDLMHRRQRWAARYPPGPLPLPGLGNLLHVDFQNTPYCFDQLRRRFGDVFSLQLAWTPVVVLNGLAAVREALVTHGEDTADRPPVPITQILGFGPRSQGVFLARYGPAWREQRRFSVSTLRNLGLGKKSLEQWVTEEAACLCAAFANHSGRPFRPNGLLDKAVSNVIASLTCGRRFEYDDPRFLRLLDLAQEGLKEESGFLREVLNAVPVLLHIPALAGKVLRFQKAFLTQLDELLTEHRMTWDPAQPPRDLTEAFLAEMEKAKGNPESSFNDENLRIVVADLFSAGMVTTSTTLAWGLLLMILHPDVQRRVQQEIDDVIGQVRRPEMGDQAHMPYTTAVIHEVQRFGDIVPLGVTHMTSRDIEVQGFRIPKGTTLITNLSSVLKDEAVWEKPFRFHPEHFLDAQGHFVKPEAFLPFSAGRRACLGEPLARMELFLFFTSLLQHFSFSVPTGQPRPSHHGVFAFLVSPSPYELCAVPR
Calcium and integrin-binding protein 1 (Homo sapiens), sequence (Q99828 whole entry, looked up): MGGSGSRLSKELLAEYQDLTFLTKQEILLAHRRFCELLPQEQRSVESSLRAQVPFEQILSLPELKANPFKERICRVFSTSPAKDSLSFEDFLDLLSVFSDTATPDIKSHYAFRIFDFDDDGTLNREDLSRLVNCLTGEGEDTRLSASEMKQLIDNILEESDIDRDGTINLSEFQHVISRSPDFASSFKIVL
N-terminal Xaa-Pro-Lys N-methyltransferase 1 (Homo sapiens), sequence (Q9BV86 whole entry, looked up): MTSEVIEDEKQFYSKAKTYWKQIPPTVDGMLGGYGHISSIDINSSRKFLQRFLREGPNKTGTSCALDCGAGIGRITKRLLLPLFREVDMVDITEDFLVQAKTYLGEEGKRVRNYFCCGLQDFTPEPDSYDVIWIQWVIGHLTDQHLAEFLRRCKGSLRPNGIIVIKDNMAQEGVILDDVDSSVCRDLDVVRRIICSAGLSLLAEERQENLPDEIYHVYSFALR

Consider `CCc1cncnc1N1CCN(Cc2nc3ccc(C(F)(F)F)cc3[nH]2)CC1`, for which the Potency result in test [1], in test [2], in test [3] and in test [6] was “inactive” throughout. Moreover, the results for the Potency in [4] and in test [5] were 107 nM (active) and 477 nM (active), respectively.

As for `CC(C)(Sc1ccc(CCN(CCCCC2CCCCC2)C(=O)NC2CCCCC2)cc1)C(=O)O`, the Potency result in [1], in test [11], in [3] and in [12] was “inactive” throughout. Besides, the compound was called inactive in test [7], in [9] and in test [10]. In [8], the Potency was 79400 nM (active).

For the compound `Cn1c(=O)c(F)c(Nc2ccc(I)cc2F)c2c(=O)n(C[C@@H](O)CO)cnc21`, the Potency result in test [1] was “inactive”. The outcome in [10] was inactive.

As to `COc1cc(Oc2ccnc3cc(OC)c(OC)cc23)ccc1NC(=O)NC(C)c1nccs1` (stereo unspecified), the Potency result in [1], in test [3] and in test [4] was “inactive” throughout. Moreover, the outcome in [10] was inactive. The Potency in test [5] is 601 nM (active); in test [12] it was “inactive and 13.2 µM (active)”.

`CCCc1nn(C)c2c(=O)[nH]c(-c3cc(S(=O)(=O)N4CCN(C)CC4)ccc3OCC)nc12`: the Potency result in test [1], in test [13], in test [2], in [3], in test [14] and in test [4] was “inactive” in each case. Besides, the Potency result in [6] and in test [12] was “inactive” in each case. Moreover, in test [9], the outcome was inactive. In addition, in [5], the Potency is 13500 nM (active).

Regarding `CC[C@@H](C)[C@H](NC(=O)[C@H](CC1CCCCC1)NC(=O)c1ccno1)C(=O)N1CCC2(CCc3ccccc32)CC1`, the Potency entry in test [1], in test [3], in [4], in test [5] and in [12] was “inactive” in each case. Moreover, the result in [10] was inactive.

In the case of `O=C1CCCC2=C1C(c1[nH]ncc1Cl)N=C(Nc1nc3ccccc3o1)N2` (stereo unspecified), the Potency result in test [1], in test [15], in [3] and in [12] was “inactive” each time. Besides, the outcome in [10] was inactive.

With `O=C(Nc1nc2ccccc2n1CCN1CCOCC1)c1cccc([N+](=O)[O-])c1`, the Potency entry in test [1], in test [8], in test [2], in test [6] and in test [12] was “inactive” throughout. Besides, the compound was classed as inactive in test [7] and in [9].

Consider `COc1nc(-c2ccc3c(c2)OCO3)n(-c2ccc(NC(=O)CSc3ccccc3)cc2)n1`, for which the Potency entry in test [1] and in test [3] was “inactive” in each case. Also, the outcome in test [10] was inactive.

In the case of `CCC(=O)N[C@H]1CC[C@H](C(=O)N(C)c2ccc(-c3nc4ccccc4o3)cc2)C1`, the Potency entry in test [1] and in test [3] was “inactive” in each case. The result in [10] was inactive.

With `OCCn1cc(-c2cnc3nnn(Cc4ccc5ncccc5c4)c3n2)cn1`, the Potency entry in test [16] was “inactive”.

With `O=C(O)COCCN1CCN(C(c2ccccc2)c2ccc(Cl)cc2)CC1` (stereo unspecified), the Potency result in test [13], in test [8], in test [2], in [14] and in [6] was “inactive” in each case. The compound was classed as inactive in test [7], in test [9] and in test [10].

On to `CC(C)OC(=O)C1=CN(C(=O)c2ccc(F)c(F)c2)CC(C)(C)c2c1[nH]c1ccccc21`, for which the Potency entry in [1], in test [3], in test [4] and in test [12] was “inactive” throughout.

Consider `Clc1cccc(Cl)c1NC1=NCCN1`, for which the Potency entry in test [13], in test [8], in [2], in [3], in test [14] and in [5] was “inactive” each time. The Potency entry in [6] and in test [12] was “inactive” throughout. Besides, the call in test [17], in [7], in [9] and in test [10] was inactive.

`Nc1ccc(S(=O)(=O)Nc2ccnn2-c2ccccc2)cc1`: the Potency result in [13], in test [8], in test [2], in test [3], in test [14] and in test [4] was “inactive” throughout. Also, the Potency result in test [12] is “inactive”. Also, the compound was called inactive in [7], in test [9] and in test [10].

The values above are taken from PubChem BioAssay (NCATS).
